Source: PubChem BioAssay (NCI)
Where “and” joins values, the source holds several entries; their conditions need not be identical. Equal values may be shown once. This is part of a sample that, as a whole, favours compounds with a hit. Of some 79,000 tested, about 15% had one in any assay. A structure can be active in one record and inactive in another. Calls of active or inactive are those of the source. Cut-off read from the data, not from the text of the source: active = growth inhibition above about 70%; inactive = the rest.

Assays:
[1] = NCI Yeast Anticancer Drug Screen. Data for the rad50 strain (AID 155);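 note: 0% = growth of vehicle-only cultures of the same strain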; conditions: S. cerevisiae rad50 strain growth inhibition; at 50.0 µM; stronger effect = higher value
How it was run: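 Cells are treated with compound, grown, and their growth is then scored against vehicle-only cultures of the same repair-deficient yeast strain.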

[2] = NCI Yeast Anticancer Drug Screen. Data for the mec2-1 strain (AID 157); conditions: S. cerevisiae mec2-1 strain, at 50.0 µM, stronger effect = higher value
How it was run: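 Growth inhibition is read against vehicle-treated controls after compound exposure of the mec2-1 yeast strain, which is defective in DNA damage repair or cell cycle control.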

[3] = NCI Yeast Anticancer Drug Screen. Data for the sgs1 mgt1 strain (AID 161);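 note: 0% = growth of cultures given vehicle only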; conditions: S. cerevisiae sgs1 mgt1 strain, at 50.0 µM, stronger effect = higher value
How it was run: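 Percent growth inhibition was derived by comparing compound-exposed mutant yeast with vehicle-exposed cultures. The strain carries alterations in DNA damage repair.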

[4] = NCI Yeast Anticancer Drug Screen. Data for the cln2 rad14 strain (AID 165);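 note: 0% = growth equal to vehicle treated cultures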; conditions: S. cerevisiae cln2 rad14 strain, at 50.0 µM, stronger effect = higher value
How it was run: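 Growth inhibition, relative to vehicle-treated controls, is the read-out. The test organism is a yeast strain with defined genetic alterations, cln2 rad14.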

[5] = NCI Yeast Anticancer Drug Screen. Data for the bub3 strain (AID 167); conditions: S. cerevisiae bub3 mutant strain, at 50.0 µM, stronger effect = higher value
How it was run: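 Part of a panel of yeast mutants defective in DNA damage repair or cell cycle regulation. Each strain is grown with compound, and inhibition is calculated relative to solvent-treated cultures.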

[6] = NCI Yeast Anticancer Drug Screen. Data for the mlh1 rad18 strain (AID 175); conditions: S. cerevisiae mlh1 rad18 strain growth inhibition; at 50.0 µM; stronger effect = higher value
How it was run: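 Cells of a genetically altered yeast strain, deficient in DNA damage repair, were treated with compound. Their growth was then compared with that of vehicle-treated cultures to give inhibition.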

Measured: growth inhibition

CC1C(c2ccccc2)OCCN1C (stereo not given)
inactive: [1] -26.4% | [2] -12.9% | [3] -23.7% | [4] -7.5% | [5] -16.4% | [6] -32.2%

CC[C@@]1(O)C(=O)OCc2c1cc1n(c2=O)Cc2c-1nc1ccccc1c2C=Nc1ccc(N[C@@H]2c3cc4c(cc3[C@@H](c3cc(OC)c(O)c(OC)c3)[C@H]3C(=O)OC[C@@H]32)OCO4)cc1
54% (inactive) and 77.9% (active): [4]
46% (inactive) and 81.2% (active): [6]
49.7% (inactive) and 82.5% (active): [1]
50.3% (inactive) and 83.3% (active): [5]
active: [2] 71.6% and 76.7%
69.9% (inactive) and 80.4% (active): [3]

O=[N+]([O-])NC1=NCCN1CCO
inactive: [1] -8.85% | [2] -3.95% | [3] -2.15% | [4] -16.6% | [5] -26.1% | [6] -18.9%

[CH3][Sn]1([CH3])[O]C(=O)c2ccccc2C(=O)[O]1
inactive: [1] 6.8% | [2] 15.7% | [3] 23.6% | [4] -13.4% | [5] -13.4% | [6] -13.8%

CC(C)(Cl)[N+](=O)[O-]
inactive: [1] -3.35% | [2] -13.3% | [3] 6.65% | [4] -1.7% | [5] -5.45% | [6] 16.6%

COc1ccc2c(c1)-c1c(ccc(OC)c1OC(=O)C(=O)c1ccccc1)CC(Cl)N(C)CC2.[O]=[Cr](=[O])([OH])[OH] (stereo not given)
inactive: [1] -18.3% | [2] -0.55% | [3] -19.5% | [4] -17% | [5] -1.3% | [6] -1.25%

CCCCN=C=S
inactive: [1] 45.7% | [2] -11.7% | [3] 21.8% | [4] 5.15% | [5] -3.8% | [6] 19%

CC12CCC(OC3OC(CO)C(OC4OC(CO)C(O)C(O)C4O)C(O)C3O)CC1CCC1C2CCC2(C)C(C3=CC(=O)OC3)CCC12O (stereo not given)
inactive: [1] 15.8% | [2] -3.95% | [3] -14.2% | [4] -7.95% | [5] 13.6% | [6] 6.85%

Nc1nc(N)c2cnnn2n1
inactive: [1] 18.1% | [2] -13.2% | [3] 17.3% | [4] 11.9% | [5] 4.05% | [6] 20.8%

Nc1ccc(S(=O)(=O)c2ccc(NCN3C(=O)NC(=O)C(=O)C3=O)cc2)cc1
inactive: [1] 24.9% | [2] 8.15% | [3] -11.4% | [4] 27.6% | [5] 13.6% | [6] 7.8%

CN(C)c1ccc(N=[N+]=[N-])cc1
inactive: [1] 3.05% | [2] 11% | [3] 10.3% | [4] -74.8% | [5] -6.45% | [6] 8.15%

O=CC=O
inactive: [1] 33.1% | [2] 17.6% | [3] 24.4% | [4] 21.6% | [5] 33.9% | [6] 28.4%

[Cl][Cd][Cl]
inactive: [1] 54.5% | [2] 25.5% | [3] 2.6% | [4] 35.5% | [5] 13.2% | [6] 2.15%

Clc1ccc([As](c2ccc(Cl)cc2)c2ccc(Cl)cc2)cc1
inactive: [2] 48.1% | [4] 13.7% | [5] 30.5% | [6] 48.4%
active: [1] 77.5% | [3] 74.3%

C=CC(=O)NCNC(=O)C=C
inactive: [1] 21.9% and 5.15% | [2] 19.3% and 1.85% | [3] 8.75% and -4.05% | [4] 10.6% and 4.3% | [5] 5.25% and -11.3% | [6] -15.8% and -2.9%

CCCCCCCCCC[C@@H](O)[C@@H]1CC[C@@H]([C@@H]2CC[C@@H]([C@@H](O)CCCCCCCCCC[C@H](O)CC3=CC(C)OC3=O)O2)O1 (stereo not given in full)
inactive: [1] -3.45% | [2] -0.4% | [3] 18.8% | [4] 31% | [5] -11.7% | [6] -21.9%

ClCCN(CCCl)c1ccc(CCN2CCOCC2)cc1
inactive: [1] 46.2% | [2] 15.9% | [3] 19.5% | [4] 37.4% | [5] -0.1% | [6] 9.3%

Nc1ccc(C(=O)O)c(C(=O)O)c1
inactive: [1] -10.5% | [2] -6.8% | [3] 1.35% | [4] -32% | [5] -13.9% | [6] -7.05%

CC(C(O)c1cccnc1)[N+](=O)[O-] (stereo not given)
inactive: [1] -21.8% | [2] -4.35% | [3] -23.6% | [4] -10.1% | [5] 3.95% | [6] -17.4%

Nc1ncnc2c1c(Cl)cn2C1OC(CO)C(O)C1O (stereo not given)
inactive: [1] 10.1% | [2] 15.2% | [3] 12% | [4] 32.4% | [5] 19.2% | [6] 26.4%

O=P(O)(O)C(O)c1ccncc1 (stereo not given)
inactive: [1] -28% | [2] -14.9% | [3] -15.8% | [4] -23.1% | [5] -22.6% | [6] -21.9%

O=C=Nc1cccc(S(=O)(=O)F)c1
inactive: [1] 56.8% | [2] 4.15% | [3] 26% | [4] 28.4% | [5] 33.9% | [6] 11.9%

CC1=NCCN=C(C)C1[N+](=O)[O-]
inactive: [1] 6.7% | [2] 10.9% | [3] 39.2% | [4] 0.55% | [5] 2.65% | [6] 24.3%

CC1(C)C2CC[C@@]1(C)C(=O)C2Br (stereo not given in full)
inactive: [1] 24.9% | [2] 25.6% | [3] -1.6% | [4] 7.55% | [5] 23.9% | [6] -8.7%

CCCCC(CC)COP(OCC(CC)CCCC)OCC(CC)CCCC.[Br][Hg][Br] (stereo not given)
inactive: [1] 4.55% | [2] -3.1% | [3] -10.8% | [4] -8.25% | [5] -8.95% | [6] -6.4%

O=NNc1ccc2ccccc2n1
inactive: [1] -17.1% | [2] 23.5% | [3] -2% | [4] 14.6% | [5] 3.2% | [6] -6.95%

CCCN(CCC)c1c([N+](=O)[O-])cc(C(=O)N(CC)CC)cc1[N+](=O)[O-]
inactive: [1] 40.6% | [2] 29.8% | [3] 37.4% | [4] 13.8% | [5] 34.1% | [6] 11.3%

CC([NH-])C[NH-].CC([NH-])C[NH-].[Co].[NH2-].[NH2-] (stereo not given)
inactive: [1] -10% | [2] -6.5% | [3] 6.15% | [4] -41.2% | [5] 35.2% | [6] 18.4%

COCCCNCCCN1CC1
inactive: [1] 2.25% | [2] -4.4% | [3] -6.9% | [4] -22.7% | [5] -22.4% | [6] 10.1%

Cn1c(O)c(C(=O)NC2CCCCC2)c(=O)n(C)c1=S
inactive: [1] -6.1% | [2] 12.2% | [3] 18.9% | [4] 27.6% | [5] 8.5% | [6] 13.1%

CCC1(C(C)c2ccccc2)C(=O)NC(=O)NC1=O (stereo not given)
inactive: [1] 0% | [2] 6.1% | [3] 1.8% | [4] 46.1% | [5] 16.6% | [6] -3.55%

NNC(=O)NC(=O)NN
inactive: [1] 1.25% | [2] 5.4% | [3] 4.6% | [4] -8.95% | [5] -0.15% | [6] 9.6%

CC(C)(C[N+](=O)[O-])C[N+](=O)[O-]
inactive: [1] -1.45% | [2] -34.1% | [3] 15.6% | [4] -19.1% | [5] -1.7% | [6] 10.9%

Cc1cccc(OCC2=NCCN2)c1C
inactive: [1] 2.95% | [2] -4.4% | [3] -8.45% | [4] -57.1% | [5] -4.55% | [6] -25.6%

COc1ccc(CCN(C)Cc2cccc(OC)c2OC)cc1OC
inactive: [1] -17.1% | [2] -5.85% | [3] -3.85% | [4] -0.95% | [5] -16.1% | [6] -2.1%

CCCCC(=O)O.[Ni]
inactive: [1] -11.2% | [2] -2.65% | [3] -9.7% | [4] -32% | [5] -30.9% | [6] -14.1%

CC(Cc1ccccc1)NC(=O)/C=C/C(=O)O (stereo not given)
inactive: [1] 5.9% | [2] 4.25% | [3] 9.6% | [4] -6.95% | [5] 36.8% | [6] 11.9%

Cn1ccnc1C[N-]Cc1nccn1C.O=[N+]([O-])[O-].O=[N+]([O-])[O-].[Cu+2]
inactive: [1] 18.2% | [2] 7.5% | [3] -1.35% | [4] 24.4% | [5] -5.35% | [6] 5.5%

CC(=O)[CH-]C(C)=O.CC(=O)[CH-]C(C)=O.CC(=O)[CH-]C(C)=O.[Ga+3]
inactive: [1] 28.6% | [2] 13.9% | [3] 15.3% | [4] 42.6% | [5] 31.1% | [6] 18.6%

CC(C)(C)NC(=O)C(Cl)Cl
inactive: [1] -0.65% | [2] -5.7% | [3] -5.85% | [4] -9.6% | [5] 5.15% | [6] 3.35%
